Data published in PubChem BioAssay AID1159580 (chemical genetic matrix, 2015).
“And” between values parts separate entries of the source, which are not always exact repeats. Equal entries are not always repeated. Hit rate of the full screen: of about 5,500 compounds, about 2,000 (36%) were called active. Another 18% or so got no clear call; they are omitted. Rule as the data show it: active = normalized growth mostly below about 0.91 (no sharp cut-off); inconclusive = no clear call, values can overlap the other calls; inactive = mostly above about 0.92. Some of the results follow.

Test: chemical genetic growth profiling, strain panel (AID 1159580);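 also: tested at 20 µM; growth read once vehicle control cultures reached saturation at 30 °C; 1 = growth at the plate median or of vehicle wells; lower values mean less growth of the strain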
Conditions: S. cerevisiae deletion strains, growth OD

Measured: normalized growth

CN1CCC(=C2c3ccccc3CC(=O)c3sccc32)CC1
inactive: locus YAL013W, strain DEP1, active compounds read low 1.01 | locus YAL021C, strain ccr4, active compounds read low 0.985 | locus YAL026C, strain drs2, active compounds read low 0.981 | locus YAL030W, strain snc1, active compounds read low 0.975 | locus YAL040C, strain CLN3, active compounds read low 0.992 | locus YBL061C, strain skt5, active compounds read low 0.981 | locus YBR009C, strain hhf1, active compounds read low 1.02 | locus YBR021W, strain FUR4, active compounds read low 1.01 | locus YBR023C, strain chs3, active compounds read low 0.986 | locus YBR171W, strain sec66, active compounds read low 0.964 | locus YBR229C, strain ROT2, active compounds read low 0.999 | locus YBR231C, strain swc5, active compounds read low 0.964 | locus YBR279W, strain paf1, active compounds read low 0.994 | locus YCL011C, strain gbp2, active compounds read low 0.989 | locus YCL016C, strain dcc1, active compounds read low 1.04 | locus YCL029C, strain bik1, active compounds read low 1.02 | locus YCL061C, strain MRC1 (second series), active compounds read low 1 | locus YCL069W, strain vba3, active compounds read low 0.983 | locus YCR088W, strain abp1, active compounds read low 0.973 | locus YDL005C, strain med2, active compounds read low 0.991 | locus YDL035C, strain GPR1, active compounds read low 1.02 | locus YDL040C, strain nat1, active compounds read low 0.984 | locus YDL074C, strain BRE1, active compounds read low 1.02 | locus YDL101C, strain DUN1, active compounds read low 1.02 | locus YDL134C, strain PPH21, active compounds read low 1.01 | locus YDL185W, strain tfp1, active compounds read low 1.01 | locus YDL192W, strain arf1, active compounds read low 1.01 | locus YDR001C, strain nth1, active compounds read low 0.957 | locus YDR069C, strain doa4, active compounds read low 0.954 | locus YDR101C, strain arx1, active compounds read low 1.01 | locus YDR137W, strain rgp1, active compounds read low 0.974 | locus YDR150W, strain NUM1, active compounds read low 1 | locus YDR159W, strain sac3, active compounds read low 1.03 | locus YDR162C, strain NBP2, active compounds read low 1.01 | locus YDR195W, strain ref2 0.895 | locus YDR297W, strain sur2, active compounds read low 0.982 | locus YDR318W, strain mcm21, active compounds read low 1.02 | locus YDR334W, strain swr1, active compounds read low 0.928 | locus YDR335W, strain msn5, active compounds read low 0.977 | locus YDR363W, strain ESC2, active compounds read low 0.985 | locus YDR388W, active compounds read low 1.01 | locus YDR392W, strain spt3, active compounds read low 1.04 | locus YDR502C, strain sam2, active compounds read low 1.01 | locus YEL003W, strain gim4, active compounds read low 0.986 | locus YEL037C, strain rad23, active compounds read low 0.99 | locus YEL061C, strain CIN8 (second series), active compounds read low 0.966 | locus YEL061C, strain CIN8, active compounds read low 1.01 | locus YER002W, strain NOP16, active compounds read low 0.993 | locus YER015W, strain faa2, active compounds read low 1.01 | locus YER016W, strain bim1, active compounds read low 1 | locus YER110C, active compounds read low 1.01 | locus YER111C, strain swi4, active compounds read low 0.972 | locus YER155C, strain BEM2 (second series), active compounds read low 0.927 | locus YER155C, strain BEM2, active compounds read low 1 | locus YER167W, strain BCK2, active compounds read low 1 | locus YFR010W, strain ubp6, active compounds read low 0.958 | locus YGL078C, strain dbp3, active compounds read low 1.01 | locus YGL086W, strain mad1, active compounds read low 0.994 | locus YGL167C, strain pmr1, active compounds read low 0.964 | locus YGL173C, strain kem1, active compounds read low 0.984 | locus YGL227W, strain vid30, active compounds read low 0.984 | locus YGL240W, strain doc1, active compounds read low 0.957 | locus YGL248W, strain PDE1, active compounds read low 1.01 | locus YGL253W, strain hxk2, active compounds read low 1 | locus YGR078C, strain PAC10, active compounds read low 1.01 | locus YGR135W, strain pre9, active compounds read low 1 | locus YGR229C, strain SMI1, active compounds read low 0.999 and 0.99 | locus YGR252W, strain gcn5, active compounds read low 0.962 | locus YHR013C, strain ard1, active compounds read low 0.971 | locus YHR027C, strain rpn1, active compounds read low 0.992 | locus YHR030C, strain SLT2, active compounds read low 1.01 and 1.04 | locus YHR079C, strain IRE1 (second series), active compounds read low 1.02 | locus YHR079C, strain IRE1, active compounds read low 1.03 | locus YHR094C, strain hxt1, active compounds read low 1.01 | locus YHR129C, strain ARP1, active compounds read low 1 | locus YHR142W, strain chs7, active compounds read low 0.99 | locus YHR200W, strain rpn10, active compounds read low 1.02 | locus YIL066C, strain RNR3, active compounds read low 1.01 | locus YIL073C, strain SPO22, active compounds read low 1.06 | locus YIL125W, strain kgd1, active compounds read low 0.998 | locus YIR030C, strain dcg1, active compounds read low 1.01 | locus YJL092W, strain hpr5, active compounds read low 0.977 | locus YJL095W, strain BCK1 (second series), active compounds read low 0.973 | locus YJL095W, strain BCK1, active compounds read low 1.02 | locus YJL115W, strain asf1, active compounds read low 0.953 | locus YJL129C, strain trk1, active compounds read low 0.969 | locus YJL134W, strain LCB3, active compounds read low 1.01 | locus YJL154C, strain vps35, active compounds read low 0.968 | locus YJL164C, strain tpk1, active compounds read low 1.02 | locus YJL166W, strain qcr8, active compounds read low 0.95 | locus YJL168C, strain set2, active compounds read low 1.01 | locus YJL187C, strain SWE1 (second series), active compounds read low 1.02 | locus YJR043C, strain POL32, active compounds read low 1.02 | locus YJR066W, strain TOR1, active compounds read low 0.989 | locus YJR075W, strain HOC1, active compounds read low 1.01
